This is a sample that favours compounds with a hit; in the whole collection about 3.4% have one here.
Mito fusion act – inhibitors of mitochondrial division or activators of mitochondrial fusion; S. cerevisiae fusion-defective mutant growth rescue, CellTiterGlo 48 h; Potency, µM (highest dose often 46.1 µM), without a hit: at the top dose growth rescue (activation), actives largely listed as activators; 320,000 compounds, 0.23% hits; note: % of control where 0% means no effect; nearly all actives have a fitted effect of over 45% in size
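Temperature-sensitive fusion-defective S. cerevisiae (e.g. fzo1-1, mgm1-5) were grown with compound in YPEG medium (3% ethanol, 3% glycerol) for 48 hours at 37C. Growth rescue was measured as viability by CellTiterGlo luminescence after 10 minutes at ambient.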
VDR inhibitor – vitamin D3 receptor (human) inhibition | VDR-SRC2-3 peptide fluorescence polarization, 2 h | Potency, µM, inactives show max response, negative = inhibition, usual class: inhibitors | 400,000 compounds, 0.93% hits; note: % is set by controls: 0 for no effect and ±100 for the full control effect
Target sequence (P11473 whole entry, looked up): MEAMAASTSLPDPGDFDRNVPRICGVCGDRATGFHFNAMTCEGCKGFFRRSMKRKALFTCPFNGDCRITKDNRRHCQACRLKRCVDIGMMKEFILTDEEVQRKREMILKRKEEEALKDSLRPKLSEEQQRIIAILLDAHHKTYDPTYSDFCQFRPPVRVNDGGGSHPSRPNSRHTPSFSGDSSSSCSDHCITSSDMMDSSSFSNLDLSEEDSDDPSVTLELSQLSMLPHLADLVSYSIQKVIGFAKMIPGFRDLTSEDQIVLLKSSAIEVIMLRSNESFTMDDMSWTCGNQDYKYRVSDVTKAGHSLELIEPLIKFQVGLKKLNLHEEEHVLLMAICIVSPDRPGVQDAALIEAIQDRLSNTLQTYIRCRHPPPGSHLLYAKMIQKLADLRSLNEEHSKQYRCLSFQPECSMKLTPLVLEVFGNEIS
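Compounds are added to VDR with labelled SRC2-3 coactivator peptide and held 2 h at room temperature. Inhibition of the VDR–peptide interaction is then read as a change in fluorescence polarization.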
KAT2A inh – GCN5L2 (KAT2A) acetyltransferase inhibition; GCN5L2 HAT assay, ThioGlo1 CoA-SH fluorescence; Potency, µM (doses to about 58.9 µM), inactives show at the highest dose activity change, negative = inhibition, most hits filed as inhibitors; AID 504327; 390,000 compounds, 0.21% hits; note: % is set by controls: 0 for no effect and ±100 for the full control effect
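GCN5L2 (20nM final) in 50mM HEPES, 0.1mM EDTA pH 7.5, 0.01% Tween-20 was preincubated 15 min at room temperature with compound, then given ThioGlo1 (50uM), H3(1-25) peptide (75uM) and acetyl-CoA (70uM); CoA-thiol fluorescence (Ex340/Em540) was read at 0 and 20 min.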
PLK1 PBD inh – PLK1 (human) polo-box domain binding inhibition | P53350 | Plk1 PBD binding of FITC phosphopeptide, fluorescence polarization | Potency, µM, inactives show max response, negative = inhibition, actives largely listed as inhibitors | 360,000 compounds, 2.8% hits | AID 720504; note: series mostly up to about 57 µM; % is set by controls: 0 for no effect and ±100 for the full control effect; nearly all actives have a fitted effect of over 65% in size
PKM2 act – increases activity of human pyruvate kinase M2 | P14618 | purified PKM2, Kinase-Glo ATP luminescence, activation; response scale: 0% is enzyme alone, no compound | Potency, µM (doses to about 57.5 µM), for the others: top-dose activation, usual class: activators | 260,000 compounds, 0.34% hits | AID 1631; note: % is set by controls: 0 for no effect and ±100 for the full control effect; nearly all actives have a fitted effect of over 55% in size
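ATP formation by purified human PK-M2, quantified via coupled luciferase luminescence after 1 h at room temperature with 0.1 mM ADP and 0.5 mM PEP final.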
GLS inh – blocks human kidney-isoform glutaminase activity; O94925; GLS enzymatic activity, qHTS titration; Potency, µM (top dose mostly 45.5 µM), inactives show top-dose activity change, negative = inhibition, hits mostly inhibitors; 410,000 compounds, 0.21% hits; AID 624170; note: % is set by controls: 0 for no effect and ±100 for the full control effect
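Assay buffer: 45 mM KH2PO4 pH 8.2, 0.02% Tween-20. hKGA acts on L-glutamine (1 mM solution added); product glutamate is reported by an oxidase/peroxidase Amplex Red coupling, with fluorescence taken at baseline and 30 min.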
* hit, by the source's call; [ ] = dose if it differs, or a comment. Calls come from the whole dose curve; as a rule, active = well fitted curve in the direction sought with a large enough effect; inconclusive = small, poorly fitted or top-dose-only effect, or another doubt; inactive = no such curve, though single readings can be large; an effect the other way counts as inactive or inconclusive. Potency is the fitted concentration of half-maximal effect.

For CN1C(=O)C(=Cc2cn(CC(=O)N3CCCC3)c3ccccc23)C(=O)N(C)C1=O the results were Mito fusion act -2%, VDR inhibitor -2%, KAT2A inh -1%, PLK1 PBD inh 27µM*, PKM2 act 1% and GLS inh -7%.
Screening Cc1cc(C=C2C(=O)N(C)C(=O)N(C)C2=O)c(C)n1-c1ccccc1 returned Mito fusion act -4%, VDR inhibitor -3%, KAT2A inh -4%, PLK1 PBD inh -4%, PKM2 act -5% and GLS inh -3%.
Screening CN1C(=O)C(=Cc2ccc(Sc3ccccc3)o2)C(=O)N(C)C1=O returned Mito fusion act 2%, VDR inhibitor inconclusive, KAT2A inh -5%, PLK1 PBD inh inconclusive, PKM2 act 20% and GLS inh 4.5µM*.
For CCC(C=C[C@@H]1OC(=O)C=C[C@H]1C)=C[C@H](C)CC=CC(C)=C[C@@H](C)C(=O)[C@@H](C)[C@H](O)[C@@H](C)CC(C)=CC(=O)O the results were VDR inhibitor 1.6µM* and KAT2A inh -18%[2.33 µM].
For N#CC1=C(N)Oc2n[nH]c(-c3cccs3)c2C1c1ccsc1 (centres undefined) the results were Mito fusion act -3%, VDR inhibitor 8%, KAT2A inh -2%, PLK1 PBD inh 27µM*, PKM2 act -4% and GLS inh 16%.
`O=C(COc1ccccc1)N1CCN(CCN2C(=O)c3cccc4cccc(c34)C2=O)CC1` gave Mito fusion act -6%, VDR inhibitor -12%, KAT2A inh -2%, PLK1 PBD inh 17µM*, PKM2 act -4% and GLS inh -13%.
O=c1[nH]cnc2[nH]cc(CN3CCCCC3)c12 was read as GLS inh -8%.
For O=C1NC(=O)N(Cc2ccc(F)cc2)C(=O)/C1=C\c1ccoc1 the results were Mito fusion act 0%, VDR inhibitor -1%, KAT2A inh inconclusive, PLK1 PBD inh 2.7µM*, PKM2 act -29% and GLS inh inconclusive.
`C=C(C)C1CCC(C)=CC1c1c(OC)cc(C)cc1OC` (centres undefined) gave VDR inhibitor 8% and KAT2A inh 0%.
Screening COC(=O)c1ccc(C(c2c(C)[nH][nH]c2=O)c2c(C)[nH][nH]c2=O)cc1 returned Mito fusion act -4%, VDR inhibitor inconclusive, KAT2A inh -8%, PLK1 PBD inh 21µM* and GLS inh 5%.
CN(C(=O)Cc1ccc(Cl)c(Cl)c1)C(CN1CCCC1)c1cccc(N=C=S)c1 (centres undefined) was read as VDR inhibitor -5% and KAT2A inh 3%.
For COC(=O)CSc1n[nH]c(=S)s1 the results were Mito fusion act -3%, VDR inhibitor -2%, KAT2A inh -5%, PLK1 PBD inh 19µM*, PKM2 act 3% and GLS inh -2%.
`CC(C)c1ccc(C(c2c(O)c3ccccc3oc2=O)c2c(O)c3ccccc3oc2=O)cc1` gave PLK1 PBD inh 21µM* and GLS inh inconclusive.
Screening CO[C@H]1[C@@H](O)CC(OC2[C@@H](O)CC(OC3[C@@H](O)C[C@H](OC4CC[C@@]5(C)C(CCC6C5CC(O)[C@]5(C)[C@H](C7=CC(=O)OC7)CCC65O)C4)O[C@@H]3C)O[C@@H]2C)O[C@@H]1C (some centres undefined) returned VDR inhibitor -2%, KAT2A inh 2% and GLS inh 3%.
CC(C)CC(N)C1(c2ccc(Cl)cc2)CCC1 (centres undefined) was read as PKM2 act 0%.
Screening Cc1cc(/C=C2\C(=O)NC(=O)N(Cc3ccccc3Cl)C2=O)c(C)n1-c1ccc(C(=O)O)cc1 returned Mito fusion act 0%, VDR inhibitor inconclusive, KAT2A inh -2%, PLK1 PBD inh 11µM*, PKM2 act -1% and GLS inh 133%.
Screening CN(C)CCNC(=O)c1cccn(Cc2cccc(C(F)(F)F)c2)c1=O returned Mito fusion act -8%, VDR inhibitor inconclusive, KAT2A inh 0%, PLK1 PBD inh 19µM*, PKM2 act 3% and GLS inh -2%.
For CCCCCN1C(=O)c2cc(OC)ccc2[C@@]2(C(=O)OCC)Cc3cc(OC)ccc3[C@@H]12 the results were PLK1 PBD inh 4.7µM* and GLS inh -2%.
`CN1CC[C@@]2(CCCN(C(=O)c3csnn3)C2)C1` gave VDR inhibitor 45µM* and KAT2A inh 3%.
CN(Cc1ccccc1)C(=O)c1ccc(NC(=O)C2CCN(C(=O)OC(C)(C)C)CC2)cc1 was read as VDR inhibitor -3%, KAT2A inh 2%, PLK1 PBD inh 30µM* and GLS inh 0%.
For COc1ccc(CCn2c(O)c(C=NCc3cccnc3)c(=O)[nH]c2=O)cc1OC the results were Mito fusion act -3%, VDR inhibitor -12%, KAT2A inh 1%, PLK1 PBD inh 27µM*, PKM2 act 3% and GLS inh 63%.
Cc1ccc(/C=C2/C(=O)NC(=O)N(Cc3ccc(F)cc3)C2=O)o1 was read as Mito fusion act 4%, KAT2A inh -13% and PKM2 act 20%.
Screening COc1ccc(/C=C2/C(=O)NC(=O)N(Cc3ccco3)C2=O)cc1 returned Mito fusion act 9%, KAT2A inh inconclusive and PKM2 act inconclusive.
C=CCN1C(=O)/C(=C\c2ccc(N3CCOCC3)o2)C(=O)NC1=S was read as Mito fusion act 3%, VDR inhibitor -20%, KAT2A inh -8%, PLK1 PBD inh 75%, PKM2 act -23% and GLS inh -10%.
`Cc1ccc(/C=C2/C(=O)NC(=O)N(CC3CCCO3)C2=O)s1` (centres undefined) gave Mito fusion act -2%, VDR inhibitor inconclusive, KAT2A inh -9%, PLK1 PBD inh 6µM*, PKM2 act inconclusive and GLS inh 18%.
O=C(NCc1ccccc1)c1cccn(Cc2cccc(Cl)c2)c1=O was read as Mito fusion act inconclusive, VDR inhibitor -24%, KAT2A inh 3%, PLK1 PBD inh -5% and GLS inh -1%.
`CN1C(=O)C(=Cc2ccc(Sc3ccccc3)o2)C(=O)N(C)C1=S` gave VDR inhibitor -15%, PLK1 PBD inh 2.7µM* and GLS inh -12%.
`CCOC(=O)[C@]12Cc3cc(OC)ccc3[C@H]1N(C)C(=O)c1cc(OC)ccc12` gave PLK1 PBD inh 9.5µM* and GLS inh inconclusive.
`CN(C)c1ccc(/C=C2\C(=O)NC(=O)N(Cc3ccc(F)cc3)C2=O)cc1` gave Mito fusion act 3%, VDR inhibitor -14%, KAT2A inh -4%, PLK1 PBD inh 1.2µM*, PKM2 act 0% and GLS inh 0%.

Screening results (PubChem BioAssay)
